Test [1] in a line: qHTS assay to identify small molecule antagonists of the glucocorticoid receptor (GR) signaling pathway - cell viability counter screen (AID 720693). Also: nearly all actives have a fitted effect of over 55% in size. Also: potency is read from the fitted curve at half-maximal effect.
Test [2] is described as follows: qHTS assay for identifying genotoxic compounds that show differential cytotoxicity against isogenic chicken DT40 cell lines with known DNA damage response pathways - wild type cell line (AID 743012). Also: nearly all actives have a fitted effect of over 60% in size. Also: potency is read from the fitted curve at half-maximal effect. An outline of the steps:
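Using parental DT40 (300 cells/well), compounds delivered in DMSO incubate 40 h at 37 C/5% CO2. CellTiter-Glo reagent then stands 30 min at room temperature, and luminescence gives cell viability.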
(In general: In qHTS, concentration-response curves come from the screen itself.)

A short description of test [3]: qHTS assay for identifying genotoxic compounds that show differential cytotoxicity against isogenic chicken DT40 cell lines with known DNA damage response pathways - Rad54/Ku70 mutant cell line (AID 743015). Also: nearly all actives have a fitted effect of over 60% in size. Also: potency is read from the fitted curve at half-maximal effect.
Test [4] in a line: qHTS assay to identify small molecule antagonists of the androgen receptor (AR) signaling pathway - cell viability counter screen (AID 743033; also: nearly all actives have a fitted effect of over 45% in size).
Test [5] in a line: qHTS assay for identifying genotoxic compounds that show differential cytotoxicity against isogenic chicken DT40 cell lines with known DNA damage response pathways - Rev3 mutant cell line (AID 743014). Also: nearly all actives have a fitted effect of over 55% in size. Also: potency is read from the fitted curve at half-maximal effect.
Test [6] in a line: qHTS assay to identify small molecule antagonists of the androgen receptor (AR) signaling pathway using the MDA cell line - cell viability counter screen (AID 743041; also: nearly all actives have a fitted effect of over 45% in size). An outline of the steps: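 MDA-kb2 AR-luc human breast carcinoma cells (MMTV-luciferase, AR/GR responsive) were treated with compounds plus R1881 agonist for 16 h at 37 °C. Viability was read as CellTiter-Fluor fluorescence in the same wells as the reporter assay.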

In test [7] the target is Androgen receptor (Homo sapiens) (UniProt P10275). The experiment in a line: qHTS assay to identify small molecule agonists of the androgen receptor (AR) signaling pathway using the MDA cell line (AID 743040; also: nearly all actives have a fitted effect of over 20% in size). The gist of the method:
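MDA-kb2 breast carcinoma cells stably carrying an MMTV-driven luciferase reporter (AR- and GR-responsive) were seeded and held 5 h at 37C, 0% CO2, then exposed to compounds in DMSO for 16 h. Luminescence was read 30 min after ONE-Glo addition.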

Test [8] shares this target. Nature of the test: qHTS assay to identify small molecule antagonists of the androgen receptor (AR) signaling pathway using the MDA cell line (AID 743042; also: nearly all actives have a fitted effect of over 55% in size). An outline of the steps: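 MDA-kb2 cells (human breast carcinoma, stably carrying an MMTV-luciferase reporter responsive to AR and GR) were plated at 3,000 cells/well and preincubated 5 hr at 37C, then given compound plus R1881 agonist for 16 h. ONE-Glo luminescence was read.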

The target is the same in test [9]. The experiment in a line: qHTS assay to identify small molecule agonists of the androgen receptor (AR) signaling pathway (AID 743036; active = well fitted activation curve with a large enough effect in the signal ratio in the repeat runs, with a control signal flat, not every such curve was filed as active; the % refers to the signal ratio). The gist of the method:
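Beta-lactamase under UAS control, stably integrated in HEK293 GripTite cells, reports receptor activation. After 16 h compound treatment, cells received FRET substrate for 2 h at room temperature before fluorescence reading.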

The target is the same in test [10]. The experiment in a line: qHTS assay to identify small molecule antagonists of the androgen receptor (AR) signaling pathway (AID 743035; active = well fitted inhibition curve with a large enough effect in the signal ratio in the repeat runs, not every such curve was filed as active; the % refers to the signal ratio; also: potency is read from the fitted curve at half-maximal effect). The gist of the method:
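Using qHTS, AR-UAS-bla GripTite HEK293 cells received compound, then R1881, and were cultured 16 h at 37C/5% CO2 before a 2 h room-temperature LiveBLAzer B/G FRET substrate step and fluorescence measurement.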

Records with an inconclusive call do not appear. Calls of active or inactive are those of the source. Unless noted, calls follow the shape of the dose curve; as a rule, active = well fitted curve in the direction sought with a large enough effect in the repeat runs; inconclusive = weak or mixed curves; inactive = no such curve, though single readings can be large; an effect the other way counts as inactive or inconclusive. Positions of bridges follow the written chain, without caps; N, C: chain ends. Non-standard residues stand in square brackets, D forms with d. Residues, ends and D or L forms follow the SMILES beside them. *: point of attachment. X2 = CC[C@H](C)CCCCC(=O)*; Dab = NCC[C@H](N)C(=O)O

Consider 21 compounds from PubChem BioAssay (Tox21).

Androgen receptor (Homo sapiens), sequence (P10275 whole entry, looked up): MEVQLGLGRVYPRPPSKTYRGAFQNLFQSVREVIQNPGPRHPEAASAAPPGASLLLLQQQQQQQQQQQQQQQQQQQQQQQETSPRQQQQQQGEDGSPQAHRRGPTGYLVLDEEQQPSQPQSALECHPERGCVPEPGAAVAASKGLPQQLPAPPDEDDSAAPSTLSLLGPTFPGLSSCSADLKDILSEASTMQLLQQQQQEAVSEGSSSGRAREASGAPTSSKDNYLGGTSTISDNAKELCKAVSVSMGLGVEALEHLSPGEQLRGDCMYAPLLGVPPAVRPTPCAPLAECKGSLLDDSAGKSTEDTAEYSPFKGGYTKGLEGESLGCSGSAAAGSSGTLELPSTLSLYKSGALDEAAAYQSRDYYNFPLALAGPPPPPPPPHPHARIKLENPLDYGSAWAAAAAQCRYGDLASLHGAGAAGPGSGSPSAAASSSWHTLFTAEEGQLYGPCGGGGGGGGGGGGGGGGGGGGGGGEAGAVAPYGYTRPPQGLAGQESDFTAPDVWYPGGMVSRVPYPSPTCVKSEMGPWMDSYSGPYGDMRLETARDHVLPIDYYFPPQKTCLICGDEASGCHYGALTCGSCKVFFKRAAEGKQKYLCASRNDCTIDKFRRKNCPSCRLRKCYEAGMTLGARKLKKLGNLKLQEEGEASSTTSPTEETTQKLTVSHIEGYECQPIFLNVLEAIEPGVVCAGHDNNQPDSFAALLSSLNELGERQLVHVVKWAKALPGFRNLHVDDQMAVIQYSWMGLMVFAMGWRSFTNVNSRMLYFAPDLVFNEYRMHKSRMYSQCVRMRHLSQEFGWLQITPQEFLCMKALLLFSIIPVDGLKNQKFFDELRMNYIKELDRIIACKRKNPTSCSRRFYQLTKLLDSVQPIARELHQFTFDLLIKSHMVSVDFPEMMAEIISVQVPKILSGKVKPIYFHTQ

Consider `COC(=O)[C@H]1[C@H]2C[C@@H]3c4[nH]c5cc(OC)ccc5c4CCN3C[C@H]2C[C@H](OC)[C@@H]1OC`, for which the Potency entry in test [1], in [2], in test [3] and in test [4] was “inactive” in each case.
In the case of `O=C(NNCNNC(=O)c1ccncc1)c1ccncc1`, the Potency entry in test [1], in test [2], in test [5] and in [6] was “inactive” each time.
In the case of `CS(=O)(=O)Nc1cc2occ(NC=O)c(=O)c2cc1Oc1ccccc1`, the Potency entry in [1], in test [2], in test [3], in test [4], in test [7] and in test [6] was “inactive” throughout. The Potency entry in [8] was “inactive”.
As to `CN1CCC(CN2c3ccccc3Sc3ccccc32)C1` (centres undefined), the Potency entry in [1], in test [4], in test [9] and in test [6] was “inactive” each time. Besides, the Potency in [2] and in [3] was 5.96 µM (active) each time.
As for `CC[C@H]1NC(=O)[C@@H](NC(=O)c2ncccc2O)[C@@H](C)OC(=O)[C@H](c2ccccc2)NC(=O)[C@@H]2CC(=O)CCN2C(=O)[C@H](Cc2ccccc2)N(C)C(=O)[C@@H]2CCCN2C1=O`, the Potency entry in test [1], in [2], in [3], in [4], in test [10] and in test [7] was “inactive” each time. For the same compound, the Potency entry in test [6] and in [8] was “inactive” each time.
As to `CC(CN1c2ccccc2Sc2cccnc21)N(C)C` (centres undefined), the Potency entry in test [1], in test [5], in test [4] and in test [6] was “inactive” throughout. Besides, in [2], the Potency was 29.8 µM (active).
Regarding `COC(=O)[C@@H](N)CS`, the Potency result in test [1], in test [2], in [5], in test [4] and in test [6] was “inactive” each time.
For `Cc1cc(C)c(NC(=O)C[C@H](CC(=O)O)c2cccc3ccccc23)c(C(=O)N2CCC3(CCCC3)CC2)c1`, the Potency entry in [1], in test [2], in [3], in [4], in test [9] and in test [6] was “inactive” each time. Moreover, the Potency entry in test [8] was “inactive”.
In the case of `NCCCC[C@H](N)C(=O)O`, the Potency entry in [1], in test [2], in test [3], in test [4], in [10] and in [7] was “inactive” in each case. Also, the Potency result in test [6] and in test [8] was “inactive” in each case.
As for `COc1ccc2c(c1)N(C[C@H](C)CN(C)C)c1ccccc1S2`, the Potency result in test [1] and in test [6] was “inactive” throughout. Further, the Potency in test [2] and in test [5] was 11.4 µM (active) each time.
Consider `CC(CN(C)C)CN1c2ccccc2S(=O)(=O)c2ccccc21` (centres undefined), for which the Potency entry in test [1], in [2], in test [3], in test [4], in test [10] and in test [7] was “inactive” throughout. In addition, the Potency result in [6] and in [8] was “inactive” throughout.
Turning to `CC[C@H](C)CCCCC(=O)N[C@@H](CCN)C(=O)N[C@H](C(=O)N[C@@H](CCN)C(=O)N[C@H]1CCNC(=O)[C@H]([C@@H](C)O)NC(=O)[C@H](CCN)NC(=O)[C@H](CCN)NC(=O)[C@H](CC(C)C)NC(=O)[C@@H](CC(C)C)NC(=O)[C@H](CCN)NC1=O)[C@@H](C)O` (X2-[Dab]T[Dab][Dab][Dab][dL]L[Dab][Dab]T; lactam 4-C), the Potency result in test [1], in test [2], in test [5], in test [4] and in test [6] was “inactive” in each case.
Turning to `CC(C)CCC[C@@H](C)[C@H]1CC(=O)C2=C3CC[C@H]4C[C@@H](O)CC[C@]4(C)[C@H]3CC[C@@]21C`, the Potency result in test [1], in [4], in test [10], in [7], in [6] and in test [8] was “inactive” each time. Moreover, the Potency in [2] is 0.596 µM (active); in [3] it was 0.841 µM (active).
`CC[C@]1(O)CC2CN(CCc3c([nH]c4ccccc34)[C@@](C(=O)OC)(c3cc4c(cc3OC)N(C)[C@H]3[C@@](O)(C(N)=O)[C@H](O)[C@]5(CC)C=CCN6CC[C@]43[C@@H]65)C2)C1` (some centres undefined): the Potency entry in test [1], in [4], in test [7], in test [6] and in test [8] was “inactive” each time. The Potency in test [2] is 0.0473 µM (active); in test [3], 0.0596 µM (active); in test [10], 0.213 µM (active).
With `CCc1ccc(S(=O)(=O)O)cc1`, the Potency result in [1], in [2], in test [3], in test [4], in test [10] and in test [7] was “inactive” each time. The Potency result in test [6] and in [8] was “inactive” throughout.
Regarding `C=CCN1CCCC1CNC(=O)c1cc(S(N)(=O)=O)cc(OC)c1OC` (centres undefined), the Potency entry in test [1], in test [2], in test [5] and in [6] was “inactive” in each case.
As to `C=C1CC[C@H](O)CC1=C/C=C1\CCC[C@]2(C)[C@@H]([C@H](C)CC[C@@H](O)C(C)(C)O)CC[C@@H]12`, the Potency in [1] is 21.3 µM (active); in test [2], 7.5 µM (active); in test [3], 13.3 µM (active). For the same compound, the Potency result in [4], in [9], in test [7], in [6] and in [8] was “inactive” throughout.
For the compound `C[C@]12C=CC(=O)N[C@@H]1CC[C@@H]1[C@@H]2CC[C@]2(C)[C@@H](C(=O)Nc3cc(C(F)(F)F)ccc3C(F)(F)F)CC[C@@H]12`, the Potency entry in [1] and in test [4] was “inactive” each time. The Potency in test [2] is 4.22 µM (active); in [3] it was 2.66 µM (active).
For `CCN(CC)CCC(=O)N1c2ccccc2Sc2ccc(C(F)(F)F)cc21`, the Potency result in [1] and in test [4] was “inactive” in each case. For the same compound, the Potency was 5.96 µM (active) in test [2] and 8.41 µM (active) in test [3].
For `O=P(O)(O)OC(CO)CO`, the Potency entry in test [1], in test [2], in test [5], in [4] and in [6] was “inactive” throughout.
On to `CN[C@@H]1[C@@H](O)[C@@H](O[C@@H]2[C@@H](O)[C@H](OC3OC(CN)=CCC3N)[C@@H](N)C[C@H]2N)OC[C@]1(C)O` (some centres undefined), for which the Potency result in test [1], in [2], in test [5] and in test [6] was “inactive” in each case.
